Reference: PubChem BioAssay
Where “and” joins values, the source holds several entries; their conditions need not be identical. Equal entries are not always repeated. Calls of active or inactive are those of the source.

How the values were obtained:
[1] = small molecules captured by biotinylated probe aFSTL3 – biochemical, small-molecule microarray, fluorescence 635/667, stem cell growth factor project, primary screen (AID 1064); details: higher = more signal;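 also: measures binding of the biotinylated anti-FSTL3 antibody to printed compounds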
[2] = binders from COS7 lysate, DM2A8 probe, primary screen, torsin A project, cell lysate, small-molecule microarray, fluorescence 635/667 (AID 1065); details: higher = more signal, COS7 lysate expressing mutant human TOR1A
[3] = small molecules captured by biotinylated probe aFGF2 – biochemical, small-molecule microarray, fluorescence 635/667, stem cell growth factor project, primary screen (AID 1067); details: higher = more signal;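 also: measures binding of biotinylated aFGF2 protein to printed compounds on slides; z-score merges feature fluorescence and signal-to-noise across triplicate slides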
[4] = small molecules captured by biotinylated probe aFGF10 – biochemical, small-molecule microarray, fluorescence 635/667, stem cell growth factor project, primary screen (AID 1071); details: higher = more signal;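 also: score merges 667 nm spot intensity and signal to noise from triplicate slides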
[5] = target: Neurogenic locus notch homolog protein 2 (Homo sapiens) (UniProt Q04721); assay: small molecules binding Notch2 protein – biochemical, small-molecule microarray, 635 nm fluorescence, stem cell growth factors, primary screen (AID 1073); details: higher = more signal
[6] = target: Pro-neuregulin-1, membrane-bound isoform (Homo sapiens) (UniProt Q02297); assay: small molecules binding neuregulin-1 protein – biochemical, small-molecule microarray, fluorescence 635/667, psychiatric disease protein project, primary screen (AID 1075); details: NRG1 binding, 635 nm fluorescence, higher = more signal;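 also: score combines 667 nm spot fluorescence with signal to noise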
[7] = tested on: Neuregulin-1 EGF-like domain; assay: small molecules binding NRG1 EGF domain – biochemical, small-molecule microarray, 635 nm fluorescence, primary screen (AID 1081); details: higher = more signal;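 also: binding of the protein to compounds printed on small-molecule microarray slides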
[8] = FRG1 expression reporter modulators in myotubes – cell-based, C2C12 myotubes, firefly/Renilla luciferase, luminescence, FRG1 inhibition for FSHD, primary screen (AID 1084); details: FRG1 promoter luciferase, higher = more signal, called active from +8 up or from −8 down
[9] = small molecules captured by biotinylated probe aFST – biochemical, small-molecule microarray, fluorescence 635/667, stem cell growth factor project, primary screen (AID 1086); details: higher = more signal;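 also: score merges 667 nm fluorescence with signal-to-noise of each printed compound spot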
[10] = binders of probe aHhip on microarray, primary screen, stem cell growth factor project, biochemical, small-molecule microarray, fluorescence 635/667 (AID 1087); details: higher = more signal;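 also: score merges spot fluorescence at 667nm with spot signal to noise ratio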
[11] = tested on: PRMT1 (protein arginine N-methyltransferase 1); assay: small molecules binding arginine methyltransferase PRMT1 – biochemical, small-molecule microarray, 635 nm fluorescence, primary screen (AID 1088); details: higher = more signal;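 also: binding of Prmt1 protein to compounds spotted on small-molecule microarray slides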
[12] = growth effects on S. cerevisiae YJM789 – YJM789 clinical isolate, OD600, 24 h, basal, primary screen (AID 1089); details: higher = more signal, called active from +8 up or from −8 down;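 also: growth of clinical yeast isolate S. cerevisiae YJM 789 seeded 1000 cells per well; test concentration not given here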
[13] = S. pombe growth modifiers, basal conditions – strain 972, OD600, 24 h, no modulator, primary screen (AID 1090);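 also: basal condition with compound alone and no growth modifier present; test concentration not given here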; details: S. pombe 972 growth, higher = more signal, called active from +8 up or from −8 down
[14] = budding yeast growth modifiers under rapamycin – strain BY4716, OD600, 96 h, primary screen (AID 1091); also: test concentration not given here; details: S. cerevisiae BY4716 + rapamycin, higher = more signal, called active from +8 up or from −8 down
[15] = target: Torsin-1A-interacting protein 2 (Homo sapiens) (UniProt Q8NFQ8); assay: small molecules binding lysate-expressed LULL1 – cell lysate, human LULL1 lysate, 635/667 nm fluorescence, primary screen (AID 1092); details: small-molecule microarray, hLULL1 lysate binding, 635 nm fluorescence; higher = more signal;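 also: probe is lysate of COS7 cells overexpressing human LULL1; score merges per-feature 667 nm fluorescence with signal-to-noise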
[16] = optical density change of DRC41 E. coli – strain DRC41, OD650, 24 h, E. coli filamentation project, primary screen (AID 1093);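 also: MC1000 strain lacking acrAB efflux and sulA so SOS filamentation is blocked; test concentration not given here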; details: E. coli DRC41 growth, higher = more signal, called active from +8 up or from −8 down
[17] = probe aLefty2 binding to arrayed compounds – biochemical, biotinylated probe, 635/667 nm fluorescence, primary screen (AID 1094); details: small-molecule microarray, higher = more signal;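 also: score merges spot fluorescence near 667 nm with spot signal-to-noise ratio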
[18] = tested on: Noggin (protein binding on small-molecule microarray); assay: small molecules binding Noggin protein – biochemical, 635/667 nm fluorescence, primary screen (AID 1095); details: 635 nm fluorescence, higher = more signal;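 also: score merges 667 nm feature fluorescence with signal to noise over triplicate slides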
[19] = target: Neurogenic locus notch homolog protein 3 (Homo sapiens) (UniProt Q9UM47); assay: small molecules binding NOTCH3 protein – biochemical, 635/667 nm fluorescence, primary screen (AID 1096); details: small-molecule microarray, 635 nm fluorescence, higher = more signal
[20] = probe aEGFR binding to arrayed compounds – biochemical, biotinylated probe, 635/667 nm fluorescence, primary screen (AID 1097); details: small-molecule microarray, higher = more signal;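 also: probe is a biotinylated anti-EGFR antibody binding compounds printed on slides; score combines fluorescence near 667 nm and signal to noise of each spot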

Torsin-1A-interacting protein 2 (Homo sapiens), sequence (Q8NFQ8 whole entry, looked up): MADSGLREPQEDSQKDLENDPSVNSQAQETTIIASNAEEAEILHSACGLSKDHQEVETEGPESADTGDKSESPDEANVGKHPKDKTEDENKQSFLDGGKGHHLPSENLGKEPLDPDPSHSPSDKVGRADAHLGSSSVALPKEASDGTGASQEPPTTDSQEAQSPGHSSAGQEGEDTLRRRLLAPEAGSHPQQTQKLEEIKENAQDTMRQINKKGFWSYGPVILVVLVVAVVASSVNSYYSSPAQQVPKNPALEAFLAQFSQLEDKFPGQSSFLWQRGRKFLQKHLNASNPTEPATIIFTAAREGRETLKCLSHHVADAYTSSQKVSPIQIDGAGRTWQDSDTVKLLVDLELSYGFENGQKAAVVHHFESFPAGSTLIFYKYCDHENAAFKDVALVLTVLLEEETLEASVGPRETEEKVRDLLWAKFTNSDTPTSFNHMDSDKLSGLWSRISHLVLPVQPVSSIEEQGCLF
Neurogenic locus notch homolog protein 3 (Homo sapiens), sequence (Q9UM47 whole entry, looked up): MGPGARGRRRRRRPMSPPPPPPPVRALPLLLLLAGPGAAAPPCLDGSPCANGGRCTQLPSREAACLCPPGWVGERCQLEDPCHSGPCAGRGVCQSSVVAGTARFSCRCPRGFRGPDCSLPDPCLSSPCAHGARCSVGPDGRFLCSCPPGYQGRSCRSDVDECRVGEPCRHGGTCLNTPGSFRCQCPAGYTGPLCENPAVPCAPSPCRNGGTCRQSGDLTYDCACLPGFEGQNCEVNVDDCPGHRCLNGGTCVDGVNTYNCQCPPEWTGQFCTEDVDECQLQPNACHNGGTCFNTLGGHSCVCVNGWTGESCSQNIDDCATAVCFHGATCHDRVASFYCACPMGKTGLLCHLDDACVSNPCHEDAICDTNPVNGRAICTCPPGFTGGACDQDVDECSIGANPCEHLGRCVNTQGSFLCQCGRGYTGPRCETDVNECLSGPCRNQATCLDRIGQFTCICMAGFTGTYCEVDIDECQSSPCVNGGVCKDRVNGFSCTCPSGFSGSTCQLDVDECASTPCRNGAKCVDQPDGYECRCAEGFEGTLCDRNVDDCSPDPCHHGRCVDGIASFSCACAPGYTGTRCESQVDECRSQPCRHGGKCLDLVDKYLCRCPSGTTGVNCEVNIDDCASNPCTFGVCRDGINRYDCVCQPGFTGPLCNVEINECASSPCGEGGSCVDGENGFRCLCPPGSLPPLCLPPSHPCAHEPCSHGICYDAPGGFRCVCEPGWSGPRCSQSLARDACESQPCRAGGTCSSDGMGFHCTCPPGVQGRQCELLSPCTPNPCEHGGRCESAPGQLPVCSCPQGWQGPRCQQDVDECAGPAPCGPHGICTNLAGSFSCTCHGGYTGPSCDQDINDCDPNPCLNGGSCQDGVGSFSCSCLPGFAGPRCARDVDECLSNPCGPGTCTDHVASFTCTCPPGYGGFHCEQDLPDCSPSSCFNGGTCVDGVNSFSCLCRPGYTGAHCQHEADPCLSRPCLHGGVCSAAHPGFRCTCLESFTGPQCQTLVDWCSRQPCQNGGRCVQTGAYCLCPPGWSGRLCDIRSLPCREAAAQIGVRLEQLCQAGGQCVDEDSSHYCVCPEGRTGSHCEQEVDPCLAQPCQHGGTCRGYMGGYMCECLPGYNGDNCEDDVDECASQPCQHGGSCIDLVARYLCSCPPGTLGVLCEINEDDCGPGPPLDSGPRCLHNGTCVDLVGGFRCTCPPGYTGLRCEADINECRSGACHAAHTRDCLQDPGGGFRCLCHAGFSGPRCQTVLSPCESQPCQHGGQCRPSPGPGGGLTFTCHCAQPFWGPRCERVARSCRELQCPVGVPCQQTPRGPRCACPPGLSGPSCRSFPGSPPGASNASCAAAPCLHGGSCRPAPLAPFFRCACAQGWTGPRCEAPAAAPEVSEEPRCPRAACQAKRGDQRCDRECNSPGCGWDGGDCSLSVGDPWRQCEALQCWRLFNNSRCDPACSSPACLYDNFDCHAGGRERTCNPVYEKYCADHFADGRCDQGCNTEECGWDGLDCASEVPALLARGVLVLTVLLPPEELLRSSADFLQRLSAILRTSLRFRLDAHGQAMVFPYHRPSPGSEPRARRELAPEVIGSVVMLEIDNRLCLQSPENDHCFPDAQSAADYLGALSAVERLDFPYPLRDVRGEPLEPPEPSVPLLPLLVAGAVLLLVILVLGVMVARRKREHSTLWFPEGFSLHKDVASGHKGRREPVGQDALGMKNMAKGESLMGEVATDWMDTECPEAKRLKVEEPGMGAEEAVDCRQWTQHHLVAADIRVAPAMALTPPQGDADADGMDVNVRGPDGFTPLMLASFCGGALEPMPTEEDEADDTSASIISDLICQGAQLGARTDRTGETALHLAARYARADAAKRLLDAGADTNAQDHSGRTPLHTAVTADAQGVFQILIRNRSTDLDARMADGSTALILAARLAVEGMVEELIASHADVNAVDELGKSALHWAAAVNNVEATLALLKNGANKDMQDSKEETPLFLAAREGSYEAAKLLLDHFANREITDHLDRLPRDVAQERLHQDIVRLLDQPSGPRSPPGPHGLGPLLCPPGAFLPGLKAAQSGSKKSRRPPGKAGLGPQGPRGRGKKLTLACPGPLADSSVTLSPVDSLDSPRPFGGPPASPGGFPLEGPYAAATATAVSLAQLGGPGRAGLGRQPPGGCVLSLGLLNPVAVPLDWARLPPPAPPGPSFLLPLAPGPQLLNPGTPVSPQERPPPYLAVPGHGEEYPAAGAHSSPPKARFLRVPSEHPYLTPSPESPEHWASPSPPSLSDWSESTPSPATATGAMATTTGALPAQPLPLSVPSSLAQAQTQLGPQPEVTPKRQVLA
Pro-neuregulin-1, membrane-bound isoform (Homo sapiens), sequence (Q02297 whole entry, looked up, the tested form may be a part, canonical isoform): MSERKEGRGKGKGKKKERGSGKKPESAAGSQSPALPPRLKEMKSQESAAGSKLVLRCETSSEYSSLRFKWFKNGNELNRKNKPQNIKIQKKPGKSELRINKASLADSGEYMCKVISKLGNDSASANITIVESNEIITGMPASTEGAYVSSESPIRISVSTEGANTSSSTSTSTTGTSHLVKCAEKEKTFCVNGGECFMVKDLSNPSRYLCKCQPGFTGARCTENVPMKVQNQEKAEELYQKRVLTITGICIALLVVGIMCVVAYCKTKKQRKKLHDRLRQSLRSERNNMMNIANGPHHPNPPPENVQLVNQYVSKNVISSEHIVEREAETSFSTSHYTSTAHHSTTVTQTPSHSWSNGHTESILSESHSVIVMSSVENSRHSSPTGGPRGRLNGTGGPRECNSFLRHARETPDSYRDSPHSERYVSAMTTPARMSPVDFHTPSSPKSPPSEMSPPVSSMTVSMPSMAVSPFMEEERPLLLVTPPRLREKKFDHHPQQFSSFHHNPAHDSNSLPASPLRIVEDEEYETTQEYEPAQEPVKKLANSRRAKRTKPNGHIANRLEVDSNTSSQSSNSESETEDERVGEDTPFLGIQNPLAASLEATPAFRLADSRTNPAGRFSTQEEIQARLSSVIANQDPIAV

Q: With `C=CCN(CCCC)C(=O)C1N(c2ccc(CCO)cc2)C(=O)C2C(C(=O)O)C3C=CC21O3` (stereo not given) as the compound, how does the composite z-score [1] read?
A: The composite z-score was 0.508 and 1.27.

Q: And the composite z-score [2]?
A: The composite z-score was -1.1 and -1.66.

Q: And the composite z-score [3]?
A: The composite z-score was -0.156 and -0.061.

Q: What about the composite z-score [4] of the same compound?
A: The composite z-score was -0.883 and 0.807.

Q: And the composite z-score [5]?
A: The composite z-score was -1.32 and -0.91.

Q: And the composite z-score [6]?
A: The composite z-score was -1.32 and -0.402.

Q: And the composite z-score [7]?
A: The composite z-score was -0.493 and 0.201.

Q: What about the z-score [8] of the same compound?
A: Its z-score is -0.267 (inactive) and 1.68 (inactive).

Q: What about the composite z-score [9] of the same compound?
A: The composite z-score was -0.951 and -1.03.

Q: What about the composite z-score [10] of the same compound?
A: The composite z-score was -0.48 and -0.137.

Q: What about the composite z-score [11] of the same compound?
A: Its composite z-score is 0.0734 and -0.79.

Q: What about the z-score [12] of the same compound?
A: The z-score was -0.844 (inactive) and -0.115 (inactive).

Q: What about the z-score [13] of the same compound?
A: Its z-score is -0.261 (inactive) and -0.527 (inactive).

Q: And the z-score [14]?
A: The z-score was -0.0659 (inactive) and 0.252 (inactive).

Q: What about the composite z-score [15] of the same compound?
A: Its composite z-score is -1.07 and 0.53.

Q: And the z-score [16]?
A: Its z-score is 1.13 (inactive) and 2.05 (inactive).

Q: What about the composite z-score [17] of the same compound?
A: Its composite z-score is 0.113 and 0.0553.

Q: What about the composite z-score [18] of the same compound?
A: Its composite z-score is -2.44 and -3.58.

Q: And the composite z-score [19]?
A: Its composite z-score is -1.38 and -1.27.

Q: And the composite z-score [20]?
A: Its composite z-score is -0.226 and -0.317.

Q: Which composite z-score [1] does the source give for `COC(=O)C1=C(C)N(Cc2ccccc2)C2=C3C(=O)N(C)C(=O)[C@@H]3[C@@](O)(C(=O)OC)C(=O)N2[C@@H]1c1ccccc1` here?
A: The composite z-score was -0.0472 and -0.448.

Q: What about the composite z-score [2] of the same compound?
A: Its composite z-score is 0.131 and 0.375.

Q: And the composite z-score [3]?
A: The composite z-score was -0.0301 and -0.0158.

Q: And the composite z-score [4]?
A: The composite z-score was 0.721 and 0.128.

Q: And the composite z-score [5]?
A: Its composite z-score is 0.356 and 0.415.

Q: What about the composite z-score [6] of the same compound?
A: Its composite z-score is -0.239 and -0.0154.

Q: And the composite z-score [7]?
A: The composite z-score was -0.322 and -0.0698.

Q: And the z-score [8]?
A: The z-score was 0.121 (inactive) and -0.811 (inactive).

Q: And the composite z-score [9]?
A: The composite z-score was 0.224 and -0.114.

Q: And the composite z-score [10]?
A: The composite z-score was 0.251 and -0.0645.

Q: And the composite z-score [11]?
A: Its composite z-score is 0.471 and 0.0202.

Q: And the z-score [12]?
A: The z-score was 0.0264 (inactive) and -1.64 (inactive).

Q: And the z-score [13]?
A: The z-score was -0.774 (inactive) and -1.87 (inactive).

Q: And the z-score [14]?
A: The z-score was -0.807 (inactive) and -0.913 (inactive).

Q: And the composite z-score [15]?
A: Its composite z-score is 0.0055 and 0.222.

Q: And the z-score [16]?
A: Its z-score is 0.858 (inactive) and -0.0481 (inactive).

Q: And the composite z-score [17]?
A: Its composite z-score is 0.0494 and -0.184.

Q: What about the composite z-score [18] of the same compound?
A: Its composite z-score is 0.34 and 0.538.

Q: And the composite z-score [19]?
A: The composite z-score was 0.182 and 0.361.

Q: What about the composite z-score [20] of the same compound?
A: The composite z-score was -0.138 and 0.131.

Q: Which composite z-score [1] does the source give for `CC(C)CON=C1C[C@@H](O)[C@@H](O)[C@@H]2[C@@H]3C(=O)N(c4cccc(Oc5ccccc5)c4)C(=O)[C@@H]3CC[C@H]12` here?
A: The composite z-score was -0.273.

Q: What about the composite z-score [2] of the same compound?
A: Its composite z-score is 0.459.

Q: What about the composite z-score [3] of the same compound?
A: The composite z-score was -0.179.

Q: And the composite z-score [4]?
A: The composite z-score was 0.253.

Q: What about the composite z-score [5] of the same compound?
A: Its composite z-score is 0.547.

Q: What about the composite z-score [6] of the same compound?
A: The composite z-score was 0.685.

Q: And the composite z-score [7]?
A: The composite z-score was 0.781.

Q: What about the z-score [8] of the same compound?
A: Its z-score is -0.423 (inactive).

Q: And the composite z-score [9]?
A: The composite z-score was 0.769.

Q: What about the composite z-score [10] of the same compound?
A: Its composite z-score is -0.0645.

Q: What about the composite z-score [11] of the same compound?
A: Its composite z-score is 0.973.

Q: What about the z-score [12] of the same compound?
A: The z-score was 0.097 (inactive).

Q: And the z-score [13]?
A: Its z-score is 0.561 (inactive).

Q: What about the z-score [14] of the same compound?
A: The z-score was -0.54 (inactive).

Q: And the composite z-score [15]?
A: Its composite z-score is 0.897.

Q: And the z-score [16]?
A: Its z-score is 1.04 (inactive).

Q: And the composite z-score [17]?
A: Its composite z-score is -0.136.

Q: And the composite z-score [18]?
A: The composite z-score was 0.318.

Q: And the composite z-score [19]?
A: The composite z-score was 0.951.

Q: What about the composite z-score [20] of the same compound?
A: Its composite z-score is -0.0549.

Q: Which results are given for `CCOC(=O)[C@H](CC(C)C)NC(=O)CCC1CC(OC(=O)NCc2cccc3ccccc23)CC2(CCCC(COC(=O)NCc3ccccc3)O2)O1` (stereo not given in full)?
A: composite z-score [1]: -0.289; composite z-score [2]: -0.0297; composite z-score [3]: -0.116; composite z-score [4]: 0.129; composite z-score [5]: -0.362; composite z-score [6]: -0.421; composite z-score [7]: -0.0852; z-score [8]: 2.99 (inactive); composite z-score [9]: -0.0955; composite z-score [10]: -0.143; composite z-score [11]: -0.0282; z-score [12]: -1.11 (inactive); z-score [13]: -0.0838 (inactive); z-score [14]: -0.395 (inactive); composite z-score [15]: -0.393; z-score [16]: -0.548 (inactive); composite z-score [17]: -0.221; composite z-score [18]: 0.306; composite z-score [19]: 0.156; composite z-score [20]: -0.182
